Measured values published in PubChem BioAssay AID1159580 (chemical genetic matrix, 2015).
Among all 5,500 compounds or so, about 2,000 (36%) were called active. About 18% were inconclusive and are not listed. Rule as the data show it: active = normalized growth mostly below about 0.91 (no sharp cut-off); inconclusive = no clear call, values can overlap the other calls; inactive = mostly above about 0.92. This is one part of the list.

Experiment: chemical genetic growth profiling, strain panel (AID 1159580);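 also: tested at 20 µM; growth read once vehicle control cultures reached saturation at 30 °C; 1 = growth at the plate median or of vehicle wells; lower values mean less growth of the strain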
Details: S. cerevisiae deletion strains, growth OD

Measured: normalized growth

CCN(CCCl)Cc1ccccc1Br
inactive: locus YAL040C, strain CLN3, stronger effect = lower value 1.06 | locus YCL061C, strain MRC1 (second series), stronger effect = lower value 0.994 | locus YDR363W, strain ESC2, stronger effect = lower value 0.91 | locus YER002W, strain NOP16, stronger effect = lower value 1.04 | locus YJR075W, strain HOC1, stronger effect = lower value 0.994 | locus YNL153C, strain GIM3, stronger effect = lower value 1.02 | locus YNL175C, strain NOP13, stronger effect = lower value 1 | locus YNL197C, strain WHI3, stronger effect = lower value 1.02 | locus YNL224C, strain SQS1, stronger effect = lower value 0.995 | locus YNL322C, strain KRE1, stronger effect = lower value 0.974 | locus YOR083W, strain WHI5 (second series), stronger effect = lower value 0.968 | locus YPL241C, strain CIN2, stronger effect = lower value 0.999
